Measured values as given in PubChem BioAssay (NCATS).
Inconclusive results are not listed. Values without a mark were called inactive. Active and inactive are the calls of the source. Calls come from the whole dose curve; as a rule, active = well fitted inhibition curve with a large enough effect; inconclusive = small, poorly fitted or top-dose-only effect; inactive = flat fitted curve, though single readings scatter.

target: Aldehyde dehydrogenase, mitochondrial (Homo sapiens) (UniProt P05091); assay: qHTS for Inhibitors of the Aldehyde Dehydrogenase Family (ALDH2) Primary screen (AID 2061308); details: ALDH2 enzyme inhibition qHTS, 1536-well; series mostly up to 56 µM; activity change, negative = inhibition: at the top concentration;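 note: plate controls were vehicle for no effect and reference inhibitor for full effect; nearly all actives have a fitted effect of over 55% in size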

SMILES | activity change, negative = inhibition | Potency
CCOC(=O)C1CCN(C(=O)C(C)(C)NC(=O)Nc2ccc(Cl)cc2Cl)CC1 | -12.3% | 
O=C(Nc1ccc(N2CCOCC2)c(C(F)(F)F)c1)Nc1nnc(-c2ccncc2)s1 | 17.1% | 
O=C(NCCc1nc2ccccc2n1CCOc1ccc(C(F)(F)F)cc1)C1CCCCC1 | -7.58% | 
CC(C)c1cccc2c(-c3ccccc3)cc(-c3ccc(-c4ccc(C(=O)O)cc4)[nH]3)nc12 | -0.691% | 
COc1ccc2nc(-c3ccc(Cl)cc3)sc2c1 | 19.6% | 
O=C(Nc1ccc(Cl)c(Cl)c1)Nc1ncc(-c2ccncc2)s1 | 0.0529% | 
CCC(=O)NC(c1ccc(C)cc1)c1cc([N+](=O)[O-])c2cccnc2c1O (stereo not given) | 0.549% | 
COc1cccc(Nc2nn3c(=O)c4ccccc4nc3s2)c1 | -8.04% | 
O=C(O)c1ccc(-c2nn3c(=O)cc(N4CCNCC4)nc3s2)cc1 | -9% | 
CCOC(=O)/C=C/c1cc(F)c(S(=O)(=O)N2CCN(S(=O)(=O)c3ccc4c(c3)OCCO4)CC2)cc1F | -20.7% | 
COc1cccc(C2c3c(ncn(-c4ccccc4C)c3=N)Oc3ccc4ccccc4c32)c1 (stereo not given) | -2.03% | 
COC(=O)C1CCN(C(=O)c2ccc3c(c2)ncn3-c2cccc(C)c2)CC1 | -6.75% | 
O=[S+]([O-])(c1ccc(-c2ccccc2)cc1)N1CCN([S+](=O)([O-])c2ccc3c(c2)OCCO3)CC1 | -27.3% | 
N=c1c2c(ccn1CCCc1ccccc1)Oc1ccc3ccccc3c1C2c1ccccc1 (stereo not given) | 14.7% | 
Cc1ccnc(NC(=S)N2CCN(c3cc(C(F)(F)F)cc(C(F)(F)F)c3)CC2)c1 | 3.06% | 
CCCn1c(C)nc2c(NCc3ccccc3)nc(C)nc21 | 10.6% | 
C=CCNc1oc(-c2cccc(Br)c2)nc1C#N | 6.77% | 
Cc1ccc(NS(=O)(=O)c2cc3c(cc2F)NC(=O)CC3)cc1Cl |  | inactive
O=[S+]([O-])(NC[C@H]1CCC[C@H](CN[S+](=O)([O-])c2c(F)cccc2F)C1)c1ccc2c(c1)OCCO2 | -0.416% | 
c1ccc(CN(Cc2ccccc2)Cc2nnc(-c3cc4ccccc4[nH]3)o2)cc1 | -0.385% | 

SMILES | activity change, negative = inhibition | Potency
Cc1cc(NCc2ccc(NC(=O)Cc3ccc(Cl)c(Cl)c3)cc2)no1 | 1.13% | 
COc1ccc(C2Nc3ccccc3C(=O)N2Cc2cccc(OC)c2OC)cc1COc1c(C)cc(NC(C)=O)cc1C (stereo not given) | 5.61% | 
c1c[nH]c(CNc2ncnc3ccc(-c4ccoc4)cc23)n1 | 1.39% | 
c1ccc(-n2cc(-c3nnc4n3CCCCC4)c3ccccc32)cc1 | 14.9% | 
CCCCC1CCC(C(=O)Nc2ccc(S(=O)(=O)Nc3nccs3)cc2)CC1 (stereo not given) | 5.41% | 
O=C(Cc1nnc(CNC(=O)c2ccccc2)s1)Nc1ccc(C(F)(F)F)cc1Cl | -1.51% | 
COc1cc(O)c(C(CC(=O)N2CCCC(C)(C)C2)c2ccc3c(c2)OCO3)c(OC)c1 (stereo not given) | 2.66% | 
O=C(NCCc1ccc(OCC(F)(F)F)c(OCC(F)(F)F)c1)c1cc2sccc2n1Cc1ccccc1 | 7.4% | 
CNc1oc(-c2cccc3c2OC(F)(F)O3)nc1C#N | 12.1% | 
Cc1cnc(-c2ccccc2C2COC2)nc1NCC1CCN(c2cccnc2)CC1 | -13% | 
O=[S+]([O-])(c1c(F)cccc1F)N1CCN([S+](=O)([O-])c2c(F)c(F)c(F)c(F)c2F)CC1 | 2.42% | 
Cc1c(P(=S)(c2ccccc2)c2ccccc2)c2ccccc2n1CCCc1ccccc1 | 18.5% | 
Cc1nnc(-c2ccccc2[N+](=O)[O-])n1CCCn1ccnc1 | -7.58% | 
Cc1cc(C=CC#N)cc(C)c1Nc1nc(Nc2ccc3c(c2)OCO3)c2[nH]cnc2n1 | -5.94% | 
O=C1CCCC2=C1C(c1[nH]ncc1Br)N=C(Nc1nc3ccccc3o1)N2 (stereo not given) |  | inactive
Cn1nnnc1Sc1ncnc2scc(-c3ccc(C(=O)OC(C)(C)C)cc3)c12 | 2.71% | 
Cc1ccccc1-c1nnc(NC(=O)Nc2ccc3ccccc3c2)s1 | 2.55% | 
CCCn1c(-c2ccc(F)cc2)nc2c(NCC3CCCN3CC)nc(C)nc21 (stereo not given) | 10.3% | 
CCn1c(-c2nonc2N)nc2c(C#CC(C)(C)O)ncc(OCC3CCCNC3)c21 (stereo not given) | -1.94% | 
CC1(C)C=Cc2c(ccc3c2N=C2C(C)(C)[C@@H]4C[C@]56CCCN5C(=O)[C@@]4(C[C@]23O)NC6=O)O1 | 6.26% [at 28 µM] | 
